This passage reports outcome and AC50 results from PubChem BioAssay (EPA / NIEHS).

Active and inactive are the calls of the source. Rule for the calls: active = hit-call score of the fitted dose curve at least 0.9, where 1 is the maximum; inactive = score below 0.9.

As usually defined, the AC50 is the midpoint of the concentration-response curve, whichever way the signal moves.

Read-out in assay [1]: Human Leukocyte Antigen - DR isotype (HLADR), HLA-DRA (gene 3122)
Put plainly: BSK_BE3C_HLADR: BioMAP Diversity Plus: BE3C Assay for Human Leukocyte Antigen - DR isotype (HLADR) Biomarker Activity (AID 2283032). The conditions noted are these: primary human bronchial epithelial cells; actives raise or lower the signal. In outline:
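Signal came from an ELISA for HLA-DR in human bronchial epithelial primary cells harvested 24 h after treatment; gain- and loss-of-signal fitting used DMSO controls as reference.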

Read-out in assay [2]: Vascular cell adhesion molecule 1 (VCAM1), VCAM1 (gene 7412)
Put plainly: BSK_4H_VCAM1: BioMAP Diversity Plus: 4H Assay for Vascular cell adhesion molecule 1 (VCAM1) Biomarker Activity (AID 2283033).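 For outcome: cell-surface VCAM-1 protein measured by ELISA.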 As to conditions: primary human endothelial cells (HUVEC); actives raise or lower the signal. In short, it runs like this: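 Endpoint derived from bidirectional fitting against DMSO controls of VCAM-1 ELISA signal in umbilical vein endothelial cells sampled at 24 h following treatment.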

Read-out in assay [3]: Interferon-gamma inducible Protein 10 (IP10), CXCL10 (gene 3627)
Description: BSK_BE3C_IP10: BioMAP Diversity Plus: BE3C Assay for Interferon-gamma inducible Protein 10 (IP10) Biomarker Activity (AID 2283034). As to conditions: primary human bronchial epithelial cells; actives raise or lower the signal. In short, it runs like this: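 Using primary human bronchial epithelial cultures, the assay captures IP-10 by ELISA one day (24 h) after exposure. Parallel SRB staining of total protein flags overt cytotoxicity. Fits run bidirectionally relative to DMSO.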

Read-out in assay [4]: Monokine induced gamma interferon (MIG), CXCL9 (gene 4283)
Description: BSK_BE3C_MIG: BioMAP Diversity Plus: BE3C Assay for Monokine induced gamma interferon (MIG) Biomarker Activity (AID 2283035).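 Note: MIG protein measured by ELISA in BE3C cultures after 24 h of dosing.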 The conditions noted are these: primary human bronchial epithelial cells; actives raise or lower the signal. In outline: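 MIG level was determined by ELISA after 24 h chemical treatment of primary human bronchial epithelial cells. Values were fitted bidirectionally with DMSO as the negative control and activity baseline.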

Read-out in assay [5]: Transforming growth factor beta 1 (TGFb1), TGFB1 (gene 7040)
Description: BSK_BE3C_TGFb1: BioMAP Diversity Plus: BE3C Assay for Transforming growth factor beta 1 (TGFb1) Biomarker Activity (AID 2283036;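 for outcome: TGF-b1 protein level measured by ELISA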). As to conditions: primary human bronchial epithelial cells; actives raise or lower the signal. In outline:
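In this human primary bronchial epithelial system, an ELISA quantified TGF-b1 one day after dosing. Endpoint changes in either direction were fitted relative to DMSO.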

Read-out in assay [6]: urokinase plasminogen activator (uPA), PLAU (gene 5328)
Description: BSK_BE3C_uPA: BioMAP Diversity Plus: BE3C Assay for urokinase plasminogen activator (uPA) Biomarker Activity (AID 2283038).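 Note: uPA protein level quantified by ELISA in cell cultures; uPA read one day after compound addition.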 As to conditions: primary human bronchial epithelial cells; actives raise or lower the signal. In short, it runs like this: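 Measured by ELISA: uPA from human primary bronchial epithelial cells 24 h after chemical treatment. Values derive from bidirectional curve fitting with DMSO serving as negative control. Total protein by SRB staining in parallel wells flagged overt cytotoxicity.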

Read-out in assay [7]: Urokinase-type plasminogen activator receptor (uPAR), PLAUR (gene 5329)
Put plainly: BSK_BE3C_uPAR: BioMAP Diversity Plus: BE3C Assay for Urokinase-type plasminogen activator receptor (uPAR) Biomarker Activity (AID 2283039).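 Note: uPAR protein level measured by ELISA on the cells; cells exposed to compound for one day before measurement.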 As to conditions: primary human bronchial epithelial cells; actives raise or lower the signal. In outline:
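A uPAR ELISA serves as the readout, taken 24 h after treating primary human bronchial epithelial cells. Responses in either direction are fitted against DMSO, which defines baseline activity.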

Read-out in assay [8]: Interleukin-6 (IL6), IL6 (gene 3569)
Description: BSK_CASM3C_IL6: BioMAP Diversity Plus: CASM3C Assay for Interleukin-6 (IL6) Biomarker Activity for (AID 2283040). As to conditions: primary human coronary artery smooth muscle cells; actives raise or lower the signal.

Read-out in assay [9]: Tissue plasminogen activator (tPA), PLAT (gene 5327)
Description: BSK_BE3C_tPA: BioMAP Diversity Plus: BE3C Assay for Tissue plasminogen activator (tPA) Biomarker Activity (AID 2283041).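 Note: tPA level quantified by ELISA one day after compound addition.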 As to conditions: primary human bronchial epithelial cells; actives raise or lower the signal. In short, it runs like this: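 Bidirectional curve fitting relative to DMSO defined activity, with tPA detected by ELISA in chemically treated human bronchial epithelial primary cells at 24 hours.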

Read-out in assay [10]: Interleukin-8 (IL8), CXCL8 (gene 3576)
Put plainly: BSK_CASM3C_IL8: BioMAP Diversity Plus: CASM3C Assay for Interleukin-8 (IL8) Biomarker Activity (AID 2283042).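 Note: IL-8 protein level quantified by ELISA.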 As to conditions: primary human coronary artery smooth muscle cells; actives raise or lower the signal.

Read-out in assay [11]: Human Leukocyte Antigen - DR isotype (HLADR), HLA-DRA (gene 3122)
Put plainly: BSK_CASM3C_HLADR: BioMAP Diversity Plus: CASM3C Assay for Human Leukocyte Antigen - DR isotype (HLADR) Biomarker Activity (AID 2283043).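 Note: cell-surface HLA-DR protein level quantified by ELISA.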 The conditions noted are these: primary human coronary artery smooth muscle cells; actives raise or lower the signal.

Read-out in assay [12]: Macrophage colony-stimulating factor (MCSF), CSF1 (gene 1435)
Description: BSK_CASM3C_MCSF: BioMAP Diversity Plus: CASM3C Assay for Macrophage colony-stimulating factor (MCSF) Biomarker Activity (AID 2283044).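 Note: M-CSF protein amount quantified by ELISA after 24 h exposure.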 As to conditions: primary human coronary artery smooth muscle cells; actives raise or lower the signal.

Read-out in assay [13]: Low-density lipoprotein receptor (LDLR), LDLR (gene 3949)
Put plainly: BSK_CASM3C_LDLR: BioMAP Diversity Plus: CASM3C Assay for Low-density lipoprotein receptor (LDLR) Biomarker Activity (AID 2283045).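 Note: LDLR protein level on the cell surface quantified by ELISA.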 The conditions noted are these: primary human coronary artery smooth muscle cells; actives raise or lower the signal.

Read-out in assay [14]: Monocyte Chemoattractant Protein-1 (MCP1), CCL2 (gene 6347)
Description: BSK_CASM3C_MCP1: BioMAP Diversity Plus: CASM3C Assay for Monocyte Chemoattractant Protein-1 (MCP1) Biomarker Activity (AID 2283046).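 Note: MCP-1 level quantified by ELISA 24 h after dosing.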 The conditions noted are these: primary human coronary artery smooth muscle cells; actives raise or lower the signal.

Assay [15] in a line: BSK_CASM3C_Proliferation: Cell Proliferation Assessment in the BioMAP Diversity Plus: CASM3C Assay (AID 2283047).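 Note: sulforhodamine B total protein stain as relative cell number at 560 nm; sub-confluent cells exposed 48 h before staining; fitted both ways against DMSO so gain or loss of cell number.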 The conditions noted are these: primary human coronary artery smooth muscle cells.
Read-out in assay [16]: Monokine induced gamma interferon (MIG), CXCL9 (gene 4283)
Description: BSK_CASM3C_MIG: BioMAP Diversity Plus: CASM3C Assay for Monokine induced gamma interferon (MIG) Biomarker Activity (AID 2283048).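 Note: MIG protein level measured by ELISA.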 As to conditions: primary human coronary artery smooth muscle cells; actives raise or lower the signal.

Read-out in assay [17]: serum amyloid A (SAA), SAA1 (gene 6288)
Description: BSK_CASM3C_SAA: BioMAP Diversity Plus: CASM3C Assay for serum amyloid A (SAA) Biomarker Activity (AID 2283049).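 Note: SAA protein level quantified by ELISA.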 The conditions noted are these: primary human coronary artery smooth muscle cells; actives raise or lower the signal.

Assay [18] can be described thus: BSK_CASM3C_SRB: Viability Assessment in the BioMAP Diversity Plus: CASM3C Assay (AID 2283050).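 Note: cells exposed to compound for 24 h.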 As to conditions: primary human coronary artery smooth muscle cells.
Read-out in assay [19]: Thrombomodulin, THBD (gene 7056)
Description: BSK_CASM3C_Thrombomodulin: BioMAP Diversity Plus: CASM3C Assay for Thrombomodulin Biomarker Activity (AID 2283051).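 Note: thrombomodulin protein level measured by ELISA 24 h after dosing.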 The conditions noted are these: primary human coronary artery smooth muscle cells; actives raise or lower the signal.

Read-out in assay [20]: Plasminogen activator inhibitor-1 (PAI1), SERPINE1 (gene 5054)
Put plainly: BSK_BE3C_PAI1: BioMAP Diversity Plus: BE3C Assay for Plasminogen activator inhibitor-1 (PAI1) Biomarker Activity (AID 2283037). As to conditions: primary human bronchial epithelial cells; actives raise or lower the signal. In outline:
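PAI-1 biomarker levels in treated human bronchial epithelial cells are determined by ELISA at 24 h. Both increases and decreases relative to DMSO are fitted.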

As to `CCN(CC)N=O`, the outcome in [1], in assay [2], in assay [3], in [4], in assay [5] and in assay [6] was inactive. In addition, the outcome in [7], in assay [8], in assay [9], in assay [10], in assay [11] and in assay [12] was inactive. The outcome in [13], in [14], in assay [15], in [16], in [17] and in assay [18] was inactive. Besides, the result in assay [19] was inactive.
Regarding `Clc1ccc(C(c2ccc(Cl)cc2)C(Cl)Cl)cc1`, the concentration at half-maximal activity (AC50) in [1] was 30.5 µM (active); in [2], 25 µM (active); in [3] it was 32.2 µM (active); in [5] it was 34.6 µM (active); in assay [20] it was 34.4 µM (active); in [11], 25.2 µM (active). Also, the AC50 in assay [12] is 15.2 µM (active); in assay [13], 5.11 µM (active); in assay [14] it was 32.1 µM (active); in assay [15], 32.1 µM (active); in assay [19], 24.1 µM (active). Besides, the result in assay [4], in assay [6], in [7], in assay [8], in assay [9] and in [10] was inactive. In addition, the outcome in assay [16], in assay [17] and in assay [18] was inactive.
Consider `C1=Cc2cccc3cccc1c23`, for which the outcome in assay [1], in [2], in assay [3], in [4], in assay [5] and in [20] was inactive. For the same compound, the outcome in assay [6], in [7], in assay [8], in [9], in [10] and in assay [11] was inactive. Further, the result in assay [12], in assay [13], in assay [14], in [15], in [16] and in assay [17] was inactive. The result in [18] and in assay [19] was inactive.
Take `[O-][Cl+]O`: the outcome in [1], in assay [2], in assay [3], in assay [4], in assay [5] and in [20] was inactive. In addition, the result in assay [6], in [7], in assay [8], in assay [9], in [10] and in assay [11] was inactive. Besides, the result in assay [12], in assay [13], in assay [14], in assay [15], in assay [16] and in assay [17] was inactive. Further, the result in assay [18] and in [19] was inactive.
As to `N#CC(Br)(Br)C(N)=O`, the result in assay [1], in [2], in assay [3], in assay [4], in [5] and in assay [6] was inactive. Besides, the outcome in assay [7], in [8], in assay [9], in assay [10], in [11] and in assay [12] was inactive. Besides, the result in assay [13], in assay [14], in assay [15], in [16], in assay [17] and in assay [18] was inactive. The result in assay [19] was inactive.
On to `CC(C)N(Cc1ccccc1)C(=O)C(C)(C)C`, for which the result in assay [1], in [2], in assay [3], in assay [4], in assay [5] and in [20] was inactive. Besides, the result in [6], in assay [7], in assay [8], in assay [9], in assay [10] and in assay [11] was inactive. Further, the result in assay [12], in assay [13], in [14], in [15], in [16] and in assay [17] was inactive. In addition, the result in assay [18] and in assay [19] was inactive.
`Clc1ccc(Cl)c(Cl)c1`: the result in [1], in assay [2], in [3], in assay [4], in [5] and in assay [20] was inactive. The outcome in assay [6], in [7], in assay [8], in assay [9], in assay [10] and in assay [11] was inactive. Further, the outcome in assay [12], in assay [13], in [14], in [15], in [16] and in assay [17] was inactive. Moreover, the outcome in assay [18] and in assay [19] was inactive.
